Screening data: PubChem, National Center for Advancing Translational Sciences (NCATS)
TDP1 block = qHTS Assay for Inhibitors of Tyrosyl-DNA Phosphodiesterase (TDP1); AID 485290, 2010; recombinant TDP1, AlphaScreen DNA substrate cleavage; 350,000 tested, 0.28% active; Potency, µM (series often up to 130 µM), for the others: top-dose activity change, negative = inhibition, most hits filed as inhibitors; also: nearly all actives have a fitted effect of over 40% in size
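Recombinant E. coli-expressed Tdp1 (1 nM) preincubated with compound 15 min at RT, then 5'-biotin/3'-phosphotyrosine-FITC DNA substrate (15 nM) added for 5 min. AlphaScreen beads (10 ug/ml) added, 10 min RT; tyrosine-FITC cleavage read as signal loss.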
KAT2A inh = qHTS Assay for Inhibitors of GCN5L2; GCN5L2 HAT assay, ThioGlo1 CoA-SH fluorescence; 390,000 tested, 0.21% active; Potency, µM (series often up to 58.9 µM), without a hit: top-dose activity change, negative = inhibition, most hits filed as inhibitors; AID 504327, 2011; Histone acetyltransferase KAT2A (Homo sapiens), Q92830
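Enzyme at 20nM final was mixed with library compounds for 15 min at room temperature. Peptide H3(1-25) at 75uM, acetyl-CoA at 70uM and ThioGlo1 at 50uM were then added. Plates were read immediately and after 20 min (Ex340nm/Em540nm).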
TDP1 cell noCPT = qHTS for Inhibitors of human tyrosyl-DNA phosphodiesterase 1 (TDP1): qHTS in cells in absence of CPT | 420,000 tested, 15% active | Potency, µM (series often up to 46.2 µM), without a hit: at the highest dose activity change, negative = growth inhibition, most hits filed as inhibitors | AID 686978, 2013 | DT40 Tdp1-/- hTDP1 cells, no CPT, ATP luminescence, 48 h; also: nearly all actives have a fitted effect of over 55% in size
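Compound effects on proliferation are scored in DT40 Tdp1-/-;hTDP1 cells in the absence of CPT. ATP levels (CellTiter-Glo luminescence) are recorded after a ≥48 hr, 37 °C incubation.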
VDR inhibitor = Inhibitors of the vitamin D receptor (VDR): qHTS | AID 504847, 2011 | Potency, µM, for inactives: max response, negative = inhibition, hits mostly inhibitors | VDR-SRC2-3 peptide fluorescence polarization, 2 h | Vitamin D3 receptor (Homo sapiens), P11473 | 400,000 tested, 0.93% active
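Fluorescence polarization assay measuring small-molecule disruption of VDR binding to the coregulator peptide SRC2-3. Compounds were pin-transferred (23 nl) into the reagent mix and incubated 2 h at room temperature before reading.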
TDP1 cell CPT = qHTS for Inhibitors of human tyrosyl-DNA phosphodiesterase 1 (TDP1): qHTS in cells in presence of CPT | 420,000 tested, 12% active | Potency, µM (top dose mostly 46.2 µM), for inactives: at the highest dose activity change, negative = growth inhibition, usual class: inhibitors | chicken DT40 Tdp1-/-;hTDP1 cells + 20 nM CPT, ATP luminescence, 48 h | AID 686979, 2013; also: nearly all actives have a fitted effect of over 55% in size
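Chicken DT40 Tdp1-/- cells stably complemented with human TDP1 were seeded at 400 cells/well in medium containing 20 nM camptothecin, exposed to pin-transferred compounds, and grown at 37 °C for at least 48 hr. Viability was read as ATP luminescence.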
PLK1 PBD block = qHTS for Inhibitors of PLK1-PDB (polo-like kinase 1 - polo-box domain): Primary Screen; Serine/threonine-protein kinase PLK1 (Homo sapiens), P53350; Plk1 PBD binding of FITC phosphopeptide, fluorescence polarization; Potency, µM, inactives show max response, negative = inhibition, most hits filed as inhibitors; 360,000 tested, 2.8% active; also: series mostly up to about 57 µM; nearly all actives have a fitted effect of over 65% in size
Target sequence (P53350 whole entry, looked up, the tested form may be a part): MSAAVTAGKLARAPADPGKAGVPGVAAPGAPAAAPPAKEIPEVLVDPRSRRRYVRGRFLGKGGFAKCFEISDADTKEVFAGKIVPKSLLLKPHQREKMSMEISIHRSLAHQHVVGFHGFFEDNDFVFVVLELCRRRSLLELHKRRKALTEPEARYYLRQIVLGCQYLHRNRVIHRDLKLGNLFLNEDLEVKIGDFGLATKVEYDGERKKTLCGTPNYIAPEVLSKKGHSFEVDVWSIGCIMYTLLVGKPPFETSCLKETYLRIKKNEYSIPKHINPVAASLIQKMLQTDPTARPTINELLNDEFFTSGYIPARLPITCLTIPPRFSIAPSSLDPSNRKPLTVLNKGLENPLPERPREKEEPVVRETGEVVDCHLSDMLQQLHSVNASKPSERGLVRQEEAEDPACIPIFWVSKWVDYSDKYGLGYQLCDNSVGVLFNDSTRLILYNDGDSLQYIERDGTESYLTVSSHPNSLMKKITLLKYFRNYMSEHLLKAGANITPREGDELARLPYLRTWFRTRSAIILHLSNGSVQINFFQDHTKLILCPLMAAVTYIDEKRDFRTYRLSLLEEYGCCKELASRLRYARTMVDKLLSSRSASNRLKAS
Starred values were filed as active, the others as inactive; [ ] = remark or other dose. Sampled rows, rich in hits. Any-hit rate of the full collection: about 18%. Calls follow the shape of the dose curve; as a rule, active = well fitted curve in the direction sought with a large enough effect; inconclusive = small, poorly fitted or top-dose-only effect, or another doubt; inactive = no such curve, though single readings can be large; an effect the other way counts as inactive or inconclusive. % is scaled to controls: 0 for no effect and ±100 for the full control effect; potency is read from the fitted curve at half-maximal effect.

Results for COc1ccccc1CNC(=O)CCc1c(C)nc2c(c(C)nn2-c2ccc(C)c(C)c2)c1C ?
TDP1 block: -2.5%; KAT2A inh: -2.2%; TDP1 cell noCPT: -2.6%; VDR inhibitor: 1.5%; TDP1 cell CPT: 6.5%

What do the screens show for `O=C(NN1C(=O)/C(=C/c2cccnc2)SC1=S)C(c1ccccc1)c1ccccc1`?
TDP1 block: 8.6%; KAT2A inh: -12.9%; TDP1 cell noCPT: inconclusive; VDR inhibitor: 13.1%; TDP1 cell CPT: inconclusive; PLK1 PBD block: -15.0%

Results for CCn1c(-c2ccc(N(C)C)cc2)nc2ccccc21 ?
TDP1 block: 5.8%; KAT2A inh: -2.9%; TDP1 cell noCPT: 3.66µM*; VDR inhibitor: 11.2%; TDP1 cell CPT: 11.6µM*; PLK1 PBD block: 0.1%

How did COc1cccc(NC(=O)Cn2c(=O)n(-c3cccc(OC)c3)c(=O)c3sc4ccccc4c32)c1 do in these assays?
TDP1 block: -1.3%; KAT2A inh: -5.8%; TDP1 cell noCPT: inconclusive; VDR inhibitor: -5.3%; TDP1 cell CPT: inconclusive

What do the screens show for `COC(=O)c1ccc(CSc2ccc3nnc(-c4cccc(F)c4)n3n2)o1`?
TDP1 block: 0.0%; KAT2A inh: -10.6%; TDP1 cell noCPT: 7.31µM*; VDR inhibitor: -29.4%; TDP1 cell CPT: -82.3%; PLK1 PBD block: inconclusive

How did CCC12CN3CC(C)(CN(C1)C3c1ccc(O)cc1O)C2=O (stereo not given) do in these assays?
TDP1 block: 2.3%; KAT2A inh: 2.2%; TDP1 cell noCPT: 3.5%; VDR inhibitor: -9.4%; TDP1 cell CPT: 3.8%

How did C/C(=N\NC(=S)Nc1ccc(C)c(C)c1)c1ccc(N2CCOCC2)cc1 do in these assays?
TDP1 block: 5.3%; KAT2A inh: inconclusive; TDP1 cell noCPT: 5.8µM*; VDR inhibitor: -3.6%; TDP1 cell CPT: 5.8µM*; PLK1 PBD block: 0.4%

Results for CCCN(CC1CC1)c1cc2c(c3c1ccn3C)C1CCC2O1 (stereo not given) ?
TDP1 cell noCPT: 10.3µM*; TDP1 cell CPT: 14.6µM*; PLK1 PBD block: -11.1%

Results for CSCC[C@H](N)C(=O)N[C@@H](CO)C(=O)N[C@@H](CCCN=C(N)N)C(=O)N1CCC[C@H]1C(=O)N[C@@H](C)C(=O)N[C@@H](CS)C(=O)N1CCC[C@H]1C(=O)N[C@@H](CC(N)=O)C(=O)N[C@@H](CC(=O)O)C(=O)N[C@@H](CCCCN)C(=O)N[C@@H](Cc1ccc(O)cc1)C(=O)N[C@@H](CCC(=O)O)C(=O)O ?
TDP1 block: 9.5%; KAT2A inh: -12.2%; VDR inhibitor: 7.5%

Results for CC(C)Cn1c(N)c(C(=O)CSc2ccccc2)c(=O)n(C)c1=O ?
TDP1 block: 0.0%; KAT2A inh: 2.5%; TDP1 cell noCPT: 8.2µM*; VDR inhibitor: -17.9%; TDP1 cell CPT: 16.4µM*; PLK1 PBD block: -0.1%

What do the screens show for `COc1ccc(C2c3c(n(Cc4ccccc4)cnc3=N)Oc3ccc4ccccc4c32)cc1OC` (stereo not given)?
TDP1 block: 5.1%

Results for O=C(C[n+]1ccc2ccccc2c1)Nc1cc(C(F)(F)F)ccc1Cl ?
TDP1 block: 0.0%; KAT2A inh: 0.8%; TDP1 cell noCPT: inconclusive; VDR inhibitor: -17.3%; TDP1 cell CPT: 20.6µM*; PLK1 PBD block: 10.1%

How did COc1cccc(NC(=O)N(C)C[C@H]2Oc3cc(C#Cc4ccncc4)ccc3S(=O)(=O)N([C@H](C)CO)C[C@H]2C)c1 do in these assays?
TDP1 cell noCPT: 23.1µM*; TDP1 cell CPT: 16.4µM*; PLK1 PBD block: -5.4%

Results for O=C(c1ccccc1)C1CCN(C(=O)c2ccc(Cl)cc2)CC1 ?
KAT2A inh: 7.1%; TDP1 cell noCPT: -28.4%; VDR inhibitor: -7.9%; TDP1 cell CPT: inconclusive; PLK1 PBD block: -1.4%

How did CC(C)(C)[C@H]1CCC(=O)N([C@H](CSc2ccccc2)Cc2ccccc2)CC1 do in these assays?
KAT2A inh: 1.5%; TDP1 cell noCPT: inconclusive; VDR inhibitor: -21.3%; TDP1 cell CPT: 23.1µM*; PLK1 PBD block: -19.0%

How did N#CCC(=O)Nc1ccc(C(=O)OCC(=O)N2CCN(C(=O)c3ccco3)CC2)cc1 do in these assays?
TDP1 block: 44.7µM*; KAT2A inh: -13.4%; TDP1 cell noCPT: 1.6%; VDR inhibitor: -6.3%; TDP1 cell CPT: 6.4%; PLK1 PBD block: -7.7%

What do the screens show for `CC(C)C(c1nnnn1C1CCCC1)N(C)C1CCCCC1` (stereo not given)?
TDP1 block: -1.0%; KAT2A inh: -1.3%; TDP1 cell noCPT: inconclusive; VDR inhibitor: 6.8%; TDP1 cell CPT: inconclusive; PLK1 PBD block: 0.6%

How did Cc1ccccc1CSCC(=O)c1c(N)n(C)c(=O)n(C)c1=O do in these assays?
TDP1 block: 4.5%; KAT2A inh: -2.6%; TDP1 cell noCPT: inconclusive; VDR inhibitor: -2.4%; TDP1 cell CPT: inconclusive; PLK1 PBD block: -2.4%

Results for CCCCOC(=O)c1ccc(N=Nc2c(C)c(C#N)c(O)[nH]c2=O)cc1 ?
TDP1 block: 2.6%; KAT2A inh: -14.8%; TDP1 cell noCPT: 23.1µM*; VDR inhibitor: -25.5%; TDP1 cell CPT: inconclusive; PLK1 PBD block: -3.9%

Results for COc1ccc(CN2CCC3(CC2)c2ccccc2[C@@H](NC(=O)c2ccco2)[C@@H]3OC)c(O)c1 ?
TDP1 cell noCPT: -14.6%; TDP1 cell CPT: -7.7%[9.04 µM]

Results for COc1ccc(C(=O)c2c(C)oc3ccc(O)c(CN4CCOCC4)c23)cc1 ?
TDP1 block: 11.1%; KAT2A inh: -13.3%; TDP1 cell noCPT: 18.4µM*; VDR inhibitor: -24.2%; TDP1 cell CPT: inconclusive; PLK1 PBD block: -11.0%

What do the screens show for `C/C=C1\COC(C(=O)NCCCN2CCCC2=O)(C(F)(F)F)C=C1C=C(C)C` (stereo not given)?
TDP1 block: 3.2%; TDP1 cell noCPT: 18.4µM*; VDR inhibitor: inconclusive; TDP1 cell CPT: 20.6µM*; PLK1 PBD block: inconclusive

What do the screens show for `COc1ccccc1NC(=O)c1ccc(N2CC3CC(C2)c2cccc(=O)n2C3)c(NC(=O)c2ccncc2)c1` (stereo not given)?
TDP1 block: 0.2%; KAT2A inh: -4.4%; TDP1 cell noCPT: -26.3%; VDR inhibitor: -2.5%; TDP1 cell CPT: 6.4%; PLK1 PBD block: -9.5%

Results for N#CCCn1cc(C=C(C#N)C#N)c(-c2ccc(-c3ccccc3)cc2)n1 ?
TDP1 block: 5.6%; KAT2A inh: -13.3%; TDP1 cell noCPT: inconclusive; VDR inhibitor: -26.0%; TDP1 cell CPT: inconclusive; PLK1 PBD block: -8.9%
